The nature of experiment [1]: antimalarial activity against Dd2 strain (AID 2302;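 active = growth inhibition above 50% at the single 2 µM test dose, taken to imply half-maximal potency below 2 µM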;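 note: 0% = DMSO untreated growth and 100% = chloroquine plus artemisinin killed control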). To be noted: P. falciparum Dd2 in RBCs, LDH growth readout, 72 h; at 2 µM; stronger effect = higher value.
Experiment [2] can be described thus: human hepatoma cell viability loss – ATP luminescence, cytotoxicity control for P. falciparum antimalarial project, primary screen (AID 2303;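 active = inhibition above 50%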;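 note: 0% = DMSO wells and 100% = digitonin-killed cells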). To be noted: HepG2 viability, 24-48 h, at 10 µM, stronger effect = higher value.
For experiment [3], the target named is L-lactate dehydrogenase (Plasmodium falciparum (isolate CDC / Honduras)) (UniProt Q27743). The experiment is described as follows: PfLDH activity inhibition – cell lysate, 3D7 strain, counter-screen for P. falciparum growth inhibition project (AID 2304).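 Note: 0% = vehicle and 100% = reference inhibitor.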 To be noted: P. falciparum 3D7 crude extract, LDH APAD/NBT absorbance; at 2 µM; stronger effect = higher value. (The purpose of a counterscreen is to sort out artefacts and off-target activity.)
Sequence of L-lactate dehydrogenase (Plasmodium falciparum (isolate CDC / Honduras)) (Q27743 whole entry, looked up): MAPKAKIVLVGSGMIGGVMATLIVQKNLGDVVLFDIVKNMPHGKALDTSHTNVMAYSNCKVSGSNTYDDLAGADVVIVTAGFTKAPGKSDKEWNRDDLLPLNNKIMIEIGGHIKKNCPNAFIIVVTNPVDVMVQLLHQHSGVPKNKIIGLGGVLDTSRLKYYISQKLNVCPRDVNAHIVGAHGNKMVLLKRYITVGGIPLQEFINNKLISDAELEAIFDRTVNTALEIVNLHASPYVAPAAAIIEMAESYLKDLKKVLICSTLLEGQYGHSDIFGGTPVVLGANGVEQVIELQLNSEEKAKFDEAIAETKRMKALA

The nature of experiment [4]: inhibition of 3D7 malaria parasite growth – strain 3D7 (AID 2306).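 Note: 0% = DMSO wells and 100% = chloroquine plus artemisinin control wells.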 To be noted: P. falciparum 3D7 erythrocytic growth, LDH absorbance, 72 h; at 2 µM; stronger effect = higher value.
The target of experiment [5] is Calcium-dependent protein kinase 1 (Plasmodium falciparum (isolate 3D7)) (UniProt P62344). The experiment is described as follows: PfCDPK1 kinase inhibitors, biochemical, TCAMS library (AID 1159585; cut-off not given, nearly all actives have IC50 up to about 0.98 µM;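 note: inhibitors leave more ATP so luminescence rises with inhibition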). To be noted: recombinant PfCDPK1, Kinase-Glo ATP depletion luminescence. In general terms: In Kinase-Glo more light means more ATP remaining.
Sequence of Calcium-dependent protein kinase 1 (Plasmodium falciparum (isolate 3D7)) (P62344 whole entry, looked up): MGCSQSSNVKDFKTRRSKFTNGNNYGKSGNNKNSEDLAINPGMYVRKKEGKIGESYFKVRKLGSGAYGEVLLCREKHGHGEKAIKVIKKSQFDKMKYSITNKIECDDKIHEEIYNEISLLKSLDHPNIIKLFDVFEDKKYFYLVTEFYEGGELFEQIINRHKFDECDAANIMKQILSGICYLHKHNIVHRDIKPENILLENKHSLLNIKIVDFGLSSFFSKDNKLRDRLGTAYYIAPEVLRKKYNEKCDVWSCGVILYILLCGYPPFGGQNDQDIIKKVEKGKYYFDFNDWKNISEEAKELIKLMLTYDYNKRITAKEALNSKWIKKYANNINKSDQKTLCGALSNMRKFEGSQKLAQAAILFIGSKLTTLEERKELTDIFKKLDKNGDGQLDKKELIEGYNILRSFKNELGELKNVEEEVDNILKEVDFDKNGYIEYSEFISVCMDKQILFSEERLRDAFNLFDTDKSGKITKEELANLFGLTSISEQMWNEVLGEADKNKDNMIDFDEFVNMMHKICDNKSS
In experiment [6] the target is Plasmodium falciparum protein kinase 6 (PK6, PF3D7_1337100) (UniProt Q8IDW1). As to the kind of experiment: PfPK6 kinase inhibitors, biochemical, TCAMS library (AID 1159586). To be noted: recombinant PfPK6, Kinase-Glo ATP depletion luminescence.
Sequence of Plasmodium falciparum protein kinase 6 (PK6, PF3D7_1337100) (Q8IDW1 1-305): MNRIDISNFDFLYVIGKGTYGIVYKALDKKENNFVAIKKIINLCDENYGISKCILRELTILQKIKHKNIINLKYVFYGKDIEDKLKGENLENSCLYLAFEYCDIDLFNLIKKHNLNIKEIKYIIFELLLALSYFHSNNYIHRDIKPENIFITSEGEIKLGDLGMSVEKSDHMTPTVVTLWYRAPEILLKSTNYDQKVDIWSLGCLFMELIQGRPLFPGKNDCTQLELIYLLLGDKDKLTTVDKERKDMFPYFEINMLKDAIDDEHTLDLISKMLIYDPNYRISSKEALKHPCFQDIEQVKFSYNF
Experiment [7] deals with Protein kinase 7 (PK7), Plasmodium falciparum 3D7 (PF3D7_0213400) (UniProt Q7YTF7). The experiment is described as follows: inhibition of Plasmodium PK7 catalytic activity – biochemical, TCAMS antimalarial set, Kinase-Glo luminescence (AID 1159587). To be noted: recombinant PfPK7, Kinase-Glo ATP depletion luminescence.
Sequence of Protein kinase 7 (PK7), Plasmodium falciparum 3D7 (PF3D7_0213400) (Q7YTF7 1-343): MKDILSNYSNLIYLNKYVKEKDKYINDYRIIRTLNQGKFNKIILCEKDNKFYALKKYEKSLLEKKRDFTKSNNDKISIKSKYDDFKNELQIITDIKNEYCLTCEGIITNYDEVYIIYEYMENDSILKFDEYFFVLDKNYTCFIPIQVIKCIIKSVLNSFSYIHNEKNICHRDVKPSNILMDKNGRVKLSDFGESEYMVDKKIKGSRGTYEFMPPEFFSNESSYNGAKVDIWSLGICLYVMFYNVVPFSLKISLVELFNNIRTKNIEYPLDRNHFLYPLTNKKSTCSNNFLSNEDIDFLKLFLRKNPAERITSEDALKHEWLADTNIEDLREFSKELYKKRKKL
Experiment [8] has as its target Calcium-dependent protein kinase 4 (Plasmodium falciparum (isolate 3D7)) (UniProt Q8IBS5). As to the kind of experiment: PfCDPK4 kinase inhibitors, biochemical, TCAMS library (AID 1159588; cut-off not given, nearly all actives have IC50 up to about 0.91 µM). To be noted: recombinant PfCDPK4, Kinase-Glo ATP depletion luminescence.

Drawing on PubChem BioAssay, this text covers growth inhibition, inhibition and outcome for 20 compounds.

Values without a mark were called inactive. For some of these results: Potency and affinity values are given separately. Calls of active or inactive are those of the source. Unless noted, the rule behind the calls is not given here.

Sequence of Calcium-dependent protein kinase 4 (Plasmodium falciparum (isolate 3D7)) (Q8IBS5 whole entry, looked up): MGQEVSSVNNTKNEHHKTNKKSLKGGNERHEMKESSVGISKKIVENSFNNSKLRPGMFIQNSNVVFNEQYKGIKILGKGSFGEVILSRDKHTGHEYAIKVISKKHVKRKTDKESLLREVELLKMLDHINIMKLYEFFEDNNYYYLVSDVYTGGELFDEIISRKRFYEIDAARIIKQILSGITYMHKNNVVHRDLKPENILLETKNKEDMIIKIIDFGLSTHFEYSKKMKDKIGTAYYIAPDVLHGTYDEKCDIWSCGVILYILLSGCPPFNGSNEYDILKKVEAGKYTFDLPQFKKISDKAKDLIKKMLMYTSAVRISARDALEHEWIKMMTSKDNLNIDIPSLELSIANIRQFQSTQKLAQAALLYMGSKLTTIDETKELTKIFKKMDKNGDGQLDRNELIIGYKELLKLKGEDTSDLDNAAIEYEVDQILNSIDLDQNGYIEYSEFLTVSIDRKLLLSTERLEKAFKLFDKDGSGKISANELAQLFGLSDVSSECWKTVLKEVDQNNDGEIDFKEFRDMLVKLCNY

A word on the inhibition: it is the drop in the measured response relative to a control, in per cent. On to `O=C(NCCN1CCCCC1)c1cc2cc(-c3ccccc3)ccc2n1S(=O)(=O)c1ccccc1`, for which the growth inhibition is -1% in experiment [1] and 90% (active) in experiment [4]. Besides, the inhibition was 15% in experiment [2] and 2% in experiment [3]. Also, the outcome in experiment [5], in experiment [6], in experiment [7] and in experiment [8] was inactive.

Take `O=C1CCCN1CCCNCc1ccc(-c2ccc(-c3nc4ccc(F)cc4[nH]3)s2)cc1`: the growth inhibition in experiment [1] was 91% (active); in experiment [4], 100% (active). Further, the results for the inhibition in experiment [2] and in experiment [3] were 19% and 0%, respectively. Besides, the result in experiment [5], in experiment [6], in experiment [7] and in experiment [8] was inactive.

For the compound `COc1ccc(C2CCN(CCN3CCC(NC(=O)c4cccc(-c5ccncc5)c4)CC3)CC2)c(OC)c1`, the results for the growth inhibition in experiment [1] and in experiment [4] were 24% and 94% (active), respectively. Moreover, the inhibition in experiment [2] was 7%; in experiment [3], -6%. For the same compound, the result in experiment [5], in experiment [6], in experiment [7] and in experiment [8] was inactive.

In the case of `O=C(NCCCN1CCN(c2cccc(Cl)c2)CC1)c1ccc(-c2nc3cc(Cl)c(Cl)cc3[nH]2)cc1`, the results for the growth inhibition in experiment [1] and in experiment [4] were 95% (active) and 98% (active), respectively. The inhibition was 3% in experiment [2] and -1% in experiment [3]. Also, the result in experiment [5], in experiment [6], in experiment [7] and in experiment [8] was inactive.

As for `O=C(CN1CCC(NCc2cnc(-c3ccc(Cl)cc3)[nH]2)CC1)N1CCc2ccccc21`, the values for the growth inhibition in experiment [1] and in experiment [4] were 5% and 100% (active), respectively. Moreover, the results for the inhibition in experiment [2] and in experiment [3] were 11% and -8%, respectively. In addition, the outcome in experiment [5], in experiment [6], in experiment [7] and in experiment [8] was inactive.

Take `Cc1ccc(C2(CN3CCC(NC(=O)c4[nH]ncc4Cl)CC3)CCCCC2)cc1`: the figures for the growth inhibition in experiment [1] and in experiment [4] were 96% (active) and 97% (active), respectively. Further, the results for the inhibition in experiment [2] and in experiment [3] were -11% and -3%, respectively. In addition, the result in experiment [5], in experiment [6], in experiment [7] and in experiment [8] was inactive.

Turning to `CC(C)Oc1cc2c(cc1NS(=O)(=O)c1ccc(-c3ccc(Cl)s3)cc1F)CCN(C)CC2`, the results for the growth inhibition in experiment [1] and in experiment [4] were 1% and 99% (active), respectively. In addition, the inhibition in experiment [2] is 23%; in experiment [3], -5%. In addition, the result in experiment [5], in experiment [6], in experiment [7] and in experiment [8] was inactive.

As to `COc1cc2nc(NCCCOC(C)C)n3nc(-c4ccccc4)nc3c2cc1OC`, the growth inhibition in experiment [1] was 97% (active); in experiment [4] it was 94% (active). For the same compound, the inhibition in experiment [2] was -3%; in experiment [3] it was -1%. For the same compound, the outcome in experiment [5], in experiment [6], in experiment [7] and in experiment [8] was inactive.

Turning to `C=CCc1cc(Cc2cnc(N)nc2N)cc(CCC)c1O`, the values for the growth inhibition in experiment [1] and in experiment [4] were 2% and 90% (active), respectively. In addition, the inhibition is 54% (active) in experiment [2] and -1% in experiment [3]. Further, the result in experiment [5], in experiment [6], in experiment [7] and in experiment [8] was inactive.

In the case of `CC(C)CCNc1nc2ccccc2nc1Nc1cccc(C(F)(F)F)c1`, the growth inhibition in experiment [1] is 99% (active); in experiment [4] it was 98% (active). The inhibition was 12% in experiment [2] and 1% in experiment [3]. Moreover, the outcome in experiment [5], in experiment [6], in experiment [7] and in experiment [8] was inactive.

Take `O=c1[nH]nc(-c2ccc(N3CCCC3)c([N+](=O)[O-])c2)c2ccccc12`: the growth inhibition in experiment [1] is 39%; in experiment [4], 100% (active). Also, the inhibition was 2% in experiment [2] and -6% in experiment [3]. Moreover, the outcome in experiment [5], in experiment [6], in experiment [7] and in experiment [8] was inactive.

For `COc1cccc2cc(C(=O)N[C@@H](CC(C)C)C(=O)N[C@H](/C=N/NC(=O)N3CCN(C)CC3)CCc3ccccc3)oc12`, the figures for the growth inhibition in experiment [1] and in experiment [4] were 73% (active) and 85% (active), respectively. Moreover, the inhibition was 1% in experiment [2] and 4% in experiment [3]. For the same compound, the outcome in experiment [5], in experiment [6], in experiment [7] and in experiment [8] was inactive.

For the compound `O=C1C(=Cc2cc(Cc3ccccc3)ccc2O)SC(=S)N1Cc1ccccc1`, the growth inhibition in experiment [1] is 53% (active); in experiment [4] it was 98% (active). Also, the inhibition is 16% in experiment [2] and -2% in experiment [3]. For the same compound, the outcome in experiment [5], in experiment [6], in experiment [7] and in experiment [8] was inactive.

For the compound `COc1cc(-c2cc3cc(Cl)c(Cl)cc3[nH]2)ccc1C(=O)NCCC1CCCN1C` (stereo not given), the growth inhibition in experiment [1] was 41%; in experiment [4], 91% (active). Moreover, the inhibition is 20% in experiment [2] and -5% in experiment [3]. In addition, the result in experiment [5], in experiment [6], in experiment [7] and in experiment [8] was inactive.

Take `CN1CCCN(Cc2cccc(-c3ccc(NC(=O)c4ccc(Cl)cc4)cc3)c2)CC1`: the values for the growth inhibition in experiment [1] and in experiment [4] were 35% and 97% (active), respectively. The inhibition is 31% in experiment [2] and -5% in experiment [3]. The result in experiment [5], in experiment [6], in experiment [7] and in experiment [8] was inactive.

For `CCNc1cc(C(=O)N[C@@H](Cc2ccccc2)[C@H](O)CNC2CCCC2)cc(N2CCCC2=O)c1`, the growth inhibition in experiment [1] and in experiment [4] was 98% (active) each time. Also, the inhibition in experiment [2] is 8%; in experiment [3] it was 2%. Moreover, the outcome in experiment [5], in experiment [6], in experiment [7] and in experiment [8] was inactive.

As to `Cc1ccc(C)c(NC(=O)NC2CCN(c3ccnc(Nc4ccc(F)cc4)n3)C2)c1` (stereo not given), the growth inhibition in experiment [1] was 74% (active); in experiment [4], 100% (active). Moreover, the inhibition was -2% in experiment [2] and -3% in experiment [3]. For the same compound, the result in experiment [5], in experiment [6], in experiment [7] and in experiment [8] was inactive.

For the compound `COc1cc2nc(N3CCC(CNC(=O)c4cc(Br)c(Br)s4)CC3)nc(N)c2cc1OC`, the growth inhibition in experiment [1] is 97% (active); in experiment [4] it was 101% (active). Also, the inhibition in experiment [2] is 22%; in experiment [3], 2%. The result in experiment [5], in experiment [6], in experiment [7] and in experiment [8] was inactive.

With `S=C(NCCCCCN1CCC(c2c[nH]c3ccccc23)CC1)Nc1ccc(Cl)c(Cl)c1`, the growth inhibition was 31% in experiment [1] and 101% (active) in experiment [4]. The inhibition in experiment [2] is 89% (active); in experiment [3] it was -3%. Also, the outcome in experiment [5], in experiment [6], in experiment [7] and in experiment [8] was inactive.

In the case of `Cc1cc(N[C@@H](Cc2ccccc2)C(=O)NC2CCCC2)nc(NCC2CCCCC2)n1`, the values for the growth inhibition in experiment [1] and in experiment [4] were 96% (active) and 101% (active), respectively. The inhibition in experiment [2] is 18%; in experiment [3] it was 4%. The outcome in experiment [5], in experiment [6], in experiment [7] and in experiment [8] was inactive.
